Results taken from PubChem BioAssay AID1159580 (chemical genetic matrix, 2015).
Out of some 5,500 compounds screened, about 2,000 (36%) were called active. Another 18% or so got no clear call; they are omitted. No stated cut-off is given here; in the data, active means normalized growth mostly below about 0.91 (no sharp cut-off); inconclusive means no clear call, values can overlap the other calls; inactive means mostly above about 0.92. The list shows a part of the results.

Assay: chemical genetic growth profiling, strain panel (AID 1159580);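 further: tested at 20 µM; growth read once vehicle control cultures reached saturation at 30 °C; 1 = growth at the plate median or of vehicle wells; lower values mean less growth of the strain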
Settings: S. cerevisiae deletion strains, growth OD
[1] = locus YAR019C, strain CDC15, hits give low values
[2] = locus YBL105C, strain PKC1, hits give low values
[3] = locus YBR135W, strain CKS1, hits give low values
[4] = locus YBR136W, strain MEC1, hits give low values
[5] = locus YBR160W, strain CDC28, hits give low values
[6] = locus YDL017W, strain CDC7, hits give low values
[7] = locus YDL028C, strain MPS1, hits give low values
[8] = locus YDL101C, strain DUN1, hits give low values
[9] = locus YDL108W, strain KIN28, hits give low values
[10] = locus YDL132W, strain cdc53, hits give low values
[11] = locus YDL214C, strain PRR2, hits give low values
[12] = locus YDR052C, strain DBF4, hits give low values
[13] = locus YDR054C, strain cdc34, hits give low values
[14] = locus YDR226W, strain ADK1, hits give low values
[15] = locus YDR477W, strain SNF1, hits give low values
[16] = locus YER123W, strain YCK3, hits give low values
[17] = locus YER133W, strain GLC7, hits give low values
[18] = locus YFL009W, strain cdc4, hits give low values
[19] = locus YFL029C, strain CAK1, hits give low values
[20] = locus YFR003C, strain YPI1, hits give low values
[21] = locus YFR019W, strain FAB1, hits give low values
[22] = locus YFR028C, strain CDC14, hits give low values
[23] = locus YGR040W, strain KSS1, hits give low values
[24] = locus YGR052W, strain FMP48, hits give low values
[25] = locus YGR092W, strain DBF2, hits give low values
[26] = locus YHR030C, strain SLT2, hits give low values
[27] = locus YHR079C, strain IRE1, hits give low values
[28] = locus YHR082C, strain KSP1, hits give low values
[29] = locus YHR205W, strain SCH9, hits give low values
[30] = locus YIL147C, strain SLN1, hits give low values
[31] = locus YJL095W, strain BCK1, hits give low values
[32] = locus YJL128C, strain PBS2, hits give low values
[33] = locus YJL157C, strain FAR1, hits give low values
[34] = locus YJR016C, strain ILV3, hits give low values
[35] = locus YJR066W, strain TOR1 (second series), hits give low values
[36] = locus YJR066W, strain TOR1, hits give low values
[37] = locus YKL048C, strain ELM1, hits give low values
[38] = locus YKL067W, strain YNK1, hits give low values
[39] = locus YKL101W, strain HSL1, hits give low values
[40] = locus YKL193C, strain SDS22, hits give low values
[41] = locus YKL203C, strain TOR2, hits give low values
[42] = locus YLR113W, strain HOG1, hits give low values
[43] = locus YLR133W, strain CKI1, hits give low values
[44] = locus YLR403W, strain SFP1, hits give low values
[45] = locus YML070W, strain DAK1, hits give low values
[46] = locus YMR001C, strain CDC5, hits give low values
[47] = locus YMR205C, strain PFK2 (second series), hits give low values
[48] = locus YMR277W, strain FCP1, hits give low values
[49] = locus YNL006W, strain LST8, hits give low values
[50] = locus YNL020C, strain ARK1, hits give low values
[51] = locus YNL161W, strain CBK1, hits give low values
[52] = locus YNL183C, strain NPR1, hits give low values
[53] = locus YNL207W, strain RIO2, hits give low values
[54] = locus YNL222W, strain SSU72, hits give low values
[55] = locus YNL307C, strain MCK1 (second series), hits give low values
[56] = locus YOL078W, strain AVO1, hits give low values
[57] = locus YOL136C, strain PFK27, hits give low values
[58] = locus YOR061W, strain CKA2, hits give low values
[59] = locus YOR119C, strain RIO1, hits give low values
[60] = locus YOR231W, strain MKK1, hits give low values
[61] = locus YOR329C, strain SCD5, hits give low values
[62] = locus YPL031C, strain PHO85, hits give low values
[63] = locus YPL153C, strain RAD53, hits give low values
[64] = locus YPL204W, strain HRR25, hits give low values
[65] = locus YPL209C, strain IPL1, hits give low values
[66] = locus YPL256C, strain CLN2, hits give low values
[67] = locus YPR025C, strain CCL1, hits give low values
[68] = locus YPR106W, strain ISR1, hits give low values
[69] = locus YPR111W, strain DBF20, hits give low values
[70] = strain NNK1, hits give low values
[71] = strain TSCII, hits give low values

Measured: normalized growth

CC(NC(=S)N/N=C\c1ccccc1O)c1ccccc1 (configuration not stated)
inactive: [1] 0.984 | [2] 0.982 | [3] 0.971 | [4] 0.975 | [5] 0.974 | [6] 0.974 | [7] 0.981 | [8] 0.977 | [9] 0.969 | [10] 0.973 | [11] 0.973 | [12] 0.986 | [13] 0.951 | [14] 0.97 | [15] 0.927 | [16] 0.905 | [17] 0.953 | [18] 0.972 | [19] 0.974 | [20] 0.979 | [21] 0.99 | [22] 0.982 | [23] 0.944 | [24] 1.06 | [25] 0.897 | [27] 0.951 | [28] 1.03 | [29] 1.01 | [30] 0.985 | [31] 0.87 | [32] 0.986 | [33] 0.966 | [34] 0.977 | [35] 0.944 | [36] 0.943 | [37] 0.972 | [38] 0.992 | [39] 0.978 | [40] 0.976 | [41] 0.98 | [42] 0.966 | [43] 0.97 | [44] 0.939 | [45] 0.964 | [46] 0.979 | [47] 0.977 | [48] 0.971 | [49] 0.991 | [50] 0.964 | [51] 0.984 | [52] 0.896 | [53] 0.976 | [54] 0.974 | [55] 0.933 | [56] 0.978 | [57] 0.984 | [58] 0.959 | [59] 1.04 | [60] 0.981 | [61] 0.983 | [62] 0.927 | [63] 0.929 | [64] 0.922 | [65] 0.979 | [66] 0.944 | [67] 0.979 | [68] 0.992 | [69] 0.983 | [70] 0.992 | [71] 0.978
active: [26] 0.772

COc1ccccc1NC(=S)N/N=C\c1ccccc1O
inactive: [1] 0.962 | [2] 0.968 | [3] 0.967 | [4] 0.965 | [5] 0.967 | [6] 0.967 | [7] 0.96 | [8] 0.978 | [9] 0.954 | [10] 0.965 | [11] 0.941 | [12] 0.973 | [13] 0.957 | [14] 0.959 | [15] 0.938 | [16] 0.928 | [17] 0.942 | [18] 0.965 | [19] 0.953 | [20] 0.97 | [21] 0.976 | [22] 0.966 | [23] 0.939 | [24] 1.02 | [25] 0.891 | [26] 0.903 | [27] 0.956 | [28] 0.964 | [29] 0.98 | [30] 0.961 | [31] 0.978 | [32] 0.957 | [33] 0.951 | [34] 0.979 | [35] 0.903 | [36] 0.942 | [37] 0.962 | [38] 0.955 | [39] 0.948 | [40] 0.964 | [41] 0.971 | [42] 0.955 | [43] 0.942 | [44] 0.916 | [45] 0.973 | [46] 0.958 | [47] 0.959 | [48] 0.966 | [49] 0.97 | [50] 0.955 | [51] 0.967 | [52] 0.975 | [53] 0.97 | [54] 0.967 | [55] 0.949 | [56] 0.968 | [57] 0.967 | [58] 0.931 | [59] 0.941 | [60] 0.967 | [61] 0.969 | [62] 0.93 | [63] 0.937 | [64] 0.941 | [65] 0.967 | [66] 0.929 | [67] 0.968 | [68] 0.969 | [69] 0.978 | [70] 0.986 | [71] 0.969
